High-throughput results as filed in PubChem.
Only some compounds are listed: those with a hit (about 2.4% of all), similar ones and a draw of the others.
Cruzain noTriton = blocks cruzain activity in detergent-free assay; Potency, µM, inactives show max response, negative = inhibition, most hits filed as inhibitors; purified cruzain, Z-FR-AMC fluorescence, no detergent; 2.3% of 200,000 active;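 further: plate controls were enzyme without inhibitor for no effect and buffer without enzyme for full effect; nearly all actives have a fitted effect of over 40% in size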
Target sequence (P25779 123-467 limits assumed): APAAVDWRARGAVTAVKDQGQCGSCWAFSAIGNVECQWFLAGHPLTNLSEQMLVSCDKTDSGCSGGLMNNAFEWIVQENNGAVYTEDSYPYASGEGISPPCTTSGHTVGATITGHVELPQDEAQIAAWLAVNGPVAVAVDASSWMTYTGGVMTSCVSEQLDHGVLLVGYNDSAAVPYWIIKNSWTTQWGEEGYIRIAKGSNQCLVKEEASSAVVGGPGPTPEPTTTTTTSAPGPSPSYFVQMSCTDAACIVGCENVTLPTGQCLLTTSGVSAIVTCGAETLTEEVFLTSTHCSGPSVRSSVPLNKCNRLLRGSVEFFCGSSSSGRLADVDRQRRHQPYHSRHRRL
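Detergent-free condition (0.00005% Triton X-100) in acetate buffer pH 5.5 with DTT. 1.5 nM enzyme and compound were pre-mixed 15 min, then 2 uM Z-FR-AMC substrate added; reaction progress from fluorescence change between first and third reads (60 s).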
Cruzain Triton = blocks cruzain activity in presence of Triton detergent; P25779; purified cruzain, Z-FR-AMC fluorescence, 0.01% Triton; Potency, µM, for inactives: max response, negative = inhibition, usual class: inhibitors; 0.43% of 200,000 active;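 further: plate controls were neutral wells for no effect and buffer without enzyme for full effect; nearly all actives have a fitted effect of over 40% in size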
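Cruzain (1.5 nM) preincubated 15 min at RT with compound in 100 mM sodium acetate pH 5.5, 5 mM DTT, 0.01% Triton X-100. Reaction started with 2 uM Z-FR-AMC; AMC fluorescence (ex 360/em 450 nm) change over 60 s gave rate.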
Starred values were filed as active, the others as inactive; ? = inconclusive. The call rests on the fitted dose curve; in most records, active means well fitted curve in the direction sought with a large enough effect; inconclusive means small, poorly fitted or top-dose-only effect, or another doubt; inactive means no such curve, though single readings can be large; an effect the other way counts as inactive or inconclusive. Potency means the concentration at half of the fitted maximal effect.

SMILES	Cruzain noTriton	Cruzain Triton
CN(C)S(=O)(=O)c1ccc(C(=O)Nc2nnc(SCc3cccc(F)c3)s2)cc1	4µM*	-1%
COc1ccc(/C=C2/C(=O)N(c3nc4ccccc4s3)N=C2CSc2ccc(Cl)cc2)cc1	3.2µM*	-8%
COC(=O)c1cc(C)nc2c1c(=O)nc(SCc1ccccc1C)n2C1CC1	-10%	-1%
COc1ccc(/C=C\c2onc(C)c2S(=O)(=O)N2CCC(C(=O)Nc3cccc(Cl)c3)CC2)cc1	7.9µM*	-3%
CCCCc1c(O)nc(SCC(=O)Nc2ccc3c(c2)CCC3)[nH]c1=O	20µM*	-17%
COc1ccc(C=C(c2ccc(OC)cc2)c2ccc(OC)cc2)cc1	13µM*	-22%
COCCn1c(SCC(=O)c2ccc(OC)cc2)nc2cc(C(=O)NC3CCCC3)ccc2c1=O	-5%	1%
COc1ccc(-c2nc3scc(CCNS(=O)(=O)c4ccc(F)cc4C)n3n2)cc1	-6%	-5%
CCC(C(=O)NC1CCCC1)N(C(=O)Cn1nnc(-c2cccs2)n1)c1cnc2ccccc2c1 (stereo not given)	7%	0%
Cc1cc(C)c(NC(=O)c2cc(C)nc3c2c(C)nn3-c2cccc(F)c2)c(C)c1	5%	0%
Nc1nonc1-c1nc2ccccc2n1Cc1ccccc1	-15%	-7%
COc1ccc(/C=N/Nc2nc(-c3cccc(S(=O)(=O)N4CCCC4)c3)cs2)c(OC)c1	7.9µM*	-2%
Cc1cccc(C)c1NC(=O)CSc1nc(C)c(CC(=O)c2ccc(Br)cc2)c(C)c1C#N	32µM*	2%
CC1(C)Cc2c(c(N3CCCCC3)[nH]c(=S)c2C#N)CS1	13µM*	-1%
O=C(Nc1nnc(-c2ccc(Cl)cc2)o1)NC1CCCCC1	25µM*	9%
S=C(Nc1ccc(Oc2ccc(NC(=S)NC3CCCCC3)cc2)cc1)NC1CCCCC1	4µM*	-1%
Cc1c(C)c2cc(Cl)c(O)c(CN(C)C)c2oc1=O	?	32µM*
C[C@@]1(C(NC(=O)c2ccc(-c3ccccc3)cc2)c2ccc(Cl)cc2)C[C@H]1C1CCCCC1 (stereo not given in full)	?	2%
COc1ccc(-n2c(C)cc(-c3csc(N)n3)c2C)cc1	20µM*	-2%
C=Cc1ccc(CN2C(=O)N(c3ccc(CC)cc3)S(=O)(=O)c3ccccc32)cc1	-29%	0%
CC(C)C(NC(=O)C(Cc1ccc(O)cc1)NC(=O)C(NC(=O)C(F)(F)F)C(C)C)C(=O)O (stereo not given)	8%	1%
O=C(CNC(=O)c1cccc(F)c1)OCC(=O)N1CCCCC1	?	25µM*
COc1ccc(Oc2ncc3nc(-c4ccccc4)c(=O)n(Cc4cccs4)c3n2)cc1	25µM*	-1%
CCOc1ccc(CCNC(=O)c2cccc(-n3c(C)nc4cccnc43)c2)cc1	?	-4%
CC(=O)Nc1ccc(NC(=O)c2ccc3c(c2)N(Cc2cccc(Cl)c2)C(=O)c2ccccc2S3(=O)=O)cc1	-20%	-5%
SMILES	Cruzain noTriton	Cruzain Triton
CCCCN(C)CCNC(=O)C1CCCN(S(=O)(=O)c2ccc3c(c2)oc(=O)n3C)C1 (stereo not given)	-9%	-5%
CCOC(=O)Cn1c(=NC(=O)c2sc3ccccc3c2Cl)sc2cc(S(N)(=O)=O)ccc21	7.9µM*	-7%
CC(C)c1ccc2c(c1)NC(c1ccncc1)=NC(c1cccs1)=N2	2%	-9%
CCOc1ccc(C(=O)Nc2ccc(C(=O)OCc3cc(=O)n4nc(CC)sc4n3)cc2)cc1	-3%	0%
O=C(Nc1ccc(Cl)c(Cl)c1)Nc1nnc(CSc2ccccc2)s1	10µM*	-1%
O=C(O)c1c(Cl)c(Cl)c(Cl)c(Cl)c1-c1c2cc(I)c(=O)c(I)c-2oc2c(I)c(O)c(I)cc12	-28%	13µM*
COc1cc2nc(SCC(=O)Nc3ccccc3C)n3nc(CCn4c(C)nc5ccccc54)nc3c2cc1OC	-3%	-1%
O=S(=O)(c1ccc2c(c1)nc1n2CCC1)N1CCOCC1	-8%	-2%
CC(=O)c1cccc(NC(=O)C(OC(=O)c2cccs2)c2ccccc2)c1 (stereo not given)	32µM*	-6%
COc1cccc(NC(=O)Cn2c(=O)n(Cc3ccc(C(=O)NCc4ccc5c(c4)OCO5)cc3)c(=O)c3ccccc32)c1	13µM*	-2%
Clc1ccc2nc(-c3ccccc3)[nH]c2c1	4%	-4%
CCOc1cccc(C2c3c(oc4ccccc4c3=O)C(=O)N2c2nc(C)c(C(=O)OC)s2)c1 (stereo not given)	7%	0%
O=C(NCCc1ccc(Cl)cc1)c1ccc2c(c1)N(Cc1ccccc1F)C(=O)c1ccccc1S2(=O)=O	?	1%
CC(=O)c1cccc(NC(=O)COC(=O)[C@@H](NC(=O)OCc2ccccc2)C(C)C)c1	25µM*	16µM*
O=C(c1cc(C(=O)NCc2ccc(Cl)cc2)c(=O)n(Cc2ccc(Cl)cc2)c1)c1cc(F)ccc1O	16µM*	-4%
COc1ccccc1CNc1nc(-c2ccco2)nn1S(=O)(=O)c1ccc(C)cc1	4%	-6%
CCCCNc1nc(C)nc2c1nc(-c1ccccc1)n2CC1CCN(C)CC1	-2%	-11%
NCCC1([N+](=O)[O-])CCNCC1	7%	-6%
O=C(/C=C/c1ccco1)NC(=S)Nc1ccccn1	-7%	-10%
Cc1cc(NC(=O)CCN2C(=O)C3C4CCC(C4)C3C2=O)c(C)cc1Br (stereo not given)	1%	0%
CCOc1ccc(N2CC(NC(=O)c3cc4ccccc4o3)CC2=O)cc1 (stereo not given)	13%	-3%
CCOC(=O)c1c(NC(C)=O)c2c3c(sc2n1Cc1nc(-c2cccc(C)c2)oc1C)CCCC3	4%	-1%
NC1=NC([S][Hg][c]2ccc(N)cc2)c2ncn([C@@H]3O[C@H](CO)[C@@H](O)[C@@H]3O)c2N1 (stereo not given in full)	22%	9%
CCOC(=O)N1CCC(NC(=O)c2cnn(-c3cccc(F)c3)c2-n2cccc2)CC1	-1%	3%
Cc1noc(C)c1S(=O)(=O)Nc1ccc(C(=O)Nc2ccc(Br)cc2)cc1	-8%	0%
SMILES	Cruzain noTriton	Cruzain Triton
COC(=O)NNC(=O)CCCOc1ccc(Cl)cc1Cl	4%	1%
N#Cc1nc(-c2ccco2)oc1N1CCN(C(c2ccccc2)c2ccccc2)CC1	?	-13%
O=C(O)c1ccc(N2CCCCC2)cc1	0%	-6%
Cc1ccc(NCCC(=O)c2ccc(Br)cc2)cc1	20µM*	-1%
CC(=O)OCc1nc2ccccc2s1	-7%	2%
CCN1C(=O)c2c(C)nc3ccccc3c2C1=O	7%	0%
COc1ccc(N2CC(NC(=O)c3ccc(S(=O)(=O)N4CCOCC4)cc3)CC2=O)cc1OC (stereo not given)	-1%	1%
O=C(Nc1ccc2nc(-c3ccccc3)[nH]c2c1)c1cccs1	-9%	-10%
CC(=O)N1CCc2c(sc3c2c(=O)n(CCc2ccccc2)c(=O)n3CC(=O)Nc2ccc(C)c(F)c2)C1	2%	-4%
COc1ccc(C2CC(=O)c3c([nH]c(C(=O)OCc4ccccc4)c3C)C2)cc1OC (stereo not given)	5%	-2%
COc1ccc(Nc2nc(C)c3ccccc3n2)cc1	-4%	-5%
CCOC(=O)c1cnn(-c2nc(C)nc3sc4c(c23)CCC4)c1N	?	4%
COC(=O)c1sc(-c2ccccc2)cc1NC(=O)c1ccc(OC)cc1	?	-8%
Cc1cccc(N2C(=O)c3cccc4c(N5CCCCC5)c([N+](=O)[O-])cc(c34)C2=O)c1C	?	-6%
CC(NC(=O)c1ccc(N2Cc3ccccc3Oc3ncccc32)s1)c1ccccc1 (stereo not given)	-29%	-10%
